Laboratory results as given in PubChem BioAssay (EPA / NIEHS).
Records with an inconclusive call do not appear. The source made the active and inactive calls. Rule for the calls: active = hit-call score of the fitted dose curve at least 0.9, where 1 is the maximum; inconclusive = response in the unintended direction; inactive = score below 0.9.

What follows are compounds tested against bovine Estrogen Receptor (ER), ESR1 (gene 407238) (UniProt P49884) (assay: NVS_NR_bER: NovaScreen (NVS) Nuclear Receptor Binding Assay for bovine Estrogen Receptor (ER) (AID 2283345);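 note: actives lower the bound radioligand count which means they displace the ER ligand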).
Sequence of bovine Estrogen Receptor (ER), ESR1 (gene 407238) (P49884 whole entry, looked up): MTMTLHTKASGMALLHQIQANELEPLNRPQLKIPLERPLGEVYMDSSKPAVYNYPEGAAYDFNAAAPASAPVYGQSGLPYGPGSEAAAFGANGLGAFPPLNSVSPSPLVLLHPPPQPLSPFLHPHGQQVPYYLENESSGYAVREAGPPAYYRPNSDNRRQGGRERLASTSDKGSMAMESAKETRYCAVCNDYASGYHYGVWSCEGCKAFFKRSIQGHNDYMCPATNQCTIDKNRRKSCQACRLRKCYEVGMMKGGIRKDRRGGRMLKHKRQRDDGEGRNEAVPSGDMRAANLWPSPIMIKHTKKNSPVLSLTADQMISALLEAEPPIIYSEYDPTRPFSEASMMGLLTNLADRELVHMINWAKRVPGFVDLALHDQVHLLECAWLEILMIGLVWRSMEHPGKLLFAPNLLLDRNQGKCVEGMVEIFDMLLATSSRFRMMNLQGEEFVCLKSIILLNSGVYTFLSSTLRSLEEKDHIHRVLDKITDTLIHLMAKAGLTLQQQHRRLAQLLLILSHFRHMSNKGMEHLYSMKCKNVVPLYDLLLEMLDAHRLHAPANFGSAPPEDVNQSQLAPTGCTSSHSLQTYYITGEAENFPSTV
Protocol: NVS_NR_bER is a biochemical, single-readout assay that uses extracted gene-proteins from Bovine uterine membranes in a tissue-based cell-free assay. Measurements were taken 18 hours after chemical dosing in a 96-well plate.NVS_NR_bER is one of one assay component(s) measured or calculated from the NVS_NR_bER assay. It is designed to make measurements of radioligand binding, a form of binding reporter, as detected with scintillation counting signals by Lysate-based radiodetection technology.Data from the assay component NVS_NR_bER was analyzed into 1 assay endpoint. This assay endpoint, NVS_NR_bER, was analyzed in the positive analysis fitting direction relative to DMSO as the negative control and baseline of activity. Using a type of binding reporter, loss-of-signal activity can be used to understand changes in the binding as they relate to the gene ESR1. Furthermore, this assay endpoint can be referred to as a primary readout, because the performed assay has only produced 1 assay endpoint. To generalize the intended target to other relatable targets, this assay endpoint is annotated to the nuclear receptor intended target family, where the subfamily is steroidal.
Binding assays used specific radioligands (tritiated, iodinated) with non-radioactive competitive displacement ligands in agonist or antagonist protocols (as indicated) and various reference compounds and inhibitors to titrate specific binding to receptors and transporters. Most enzyme assays (CYPs, kinases, phosphatases, proteases, HDACs) used recombinant protein and specific substrates (fluorescence mostly, some colorimetric and radioactive) and inhibitors, followed by a biochemical separation of substrate and product. All assays for the biochemical HTS were initially run in duplicate at a single concentration (10 uM for CYP450 assays and 25 uM for all others). […] Each assay was run with positive and negative controls, and concurrent controls on every plate. The follow-up (secondary) screen tested active chemical-pairs in concentration series, as well as a few additional assays not tested in the primary screen, some selected negative inactives, and several cases re-run in the concentration series for confirmatory purposes.
`CNCCCC12CCC(c3ccccc31)c1ccccc12` was tested, and the outcome was “inactive”. With `C#C[C@]1(O)CC[C@H]2[C@@H]3CCC4=Cc5oncc5C[C@]4(C)[C@H]3CC[C@@]21C` the outcome was “inactive”. For `CC1COc2ccccc2N1C(=O)C(Cl)Cl` (configuration not stated), the AC50 was 0.588 µM (active). With `Cc1cc(C2(c3cc(C)c(O)cc3C)OS(=O)(=O)c3ccccc32)c(C)cc1O` the AC50 was 10.6 µM (active). For `CN(CCOc1ccc(CC2SC(=O)NC2=O)cc1)c1ccccn1` (configuration not stated), the outcome was “inactive”. With `CC(=O)[C@H]1CC[C@H]2[C@@H]3CC=C4C[C@@H](O)CC[C@]4(C)[C@H]3CC[C@]12C` the outcome was “inactive”. For `CC(C)C(C)(C)C(C)(C)C(C)(C)S`, the outcome was “inactive”. For `CN(C)c1ccc(O)c2c1C[C@H]1C[C@H]3[C@H](N(C)C)C(=O)C(C(N)=O)=C(O)[C@@]3(O)C(=O)C1=C2O`, the outcome was “inactive”. `CC(C)(C)C(=O)c1ccccc1` was tested, and the outcome was “inactive”. For `Nc1cccc(S(=O)(=O)c2cccc(N)c2)c1`, the outcome was “inactive”. For `CC1=CCC2C(C1)C2(C)C` (configuration not stated), the outcome was “inactive”. `NC(=O)Nc1ccc(Cl)cc1` was tested, and the outcome was “inactive”. With `C=CC(=O)OCC(O)COc1ccccc1` (configuration not stated) the outcome was “inactive”. With `CC(C)c1cccc(O)c1` the outcome was “inactive”. In the case of `O=Nc1ccc(Nc2ccccc2)cc1`, the outcome is reported as “inactive”. In the case of `c1cc(C(c2ccc(OCC3CO3)cc2)c2ccc(OCC3CO3)cc2)ccc1OCC1CO1` (configuration not stated), the outcome is reported as “inactive”. With `NNc1nc(-c2ccc(N)cc2)cs1` the outcome was “inactive”. For `O=C(O)CCSCCC(=O)O`, the outcome was “inactive”. In the case of `CCCCCCCCC=O`, the outcome is reported as “inactive”. With `CCCc1c(OCCCOc2ccc(OCC(=O)O)cc2)ccc(C(C)=O)c1O` the outcome was “inactive”. `CCCCCCCCCC=O` was tested, and the outcome was “inactive”. For `CC(C)=CCO`, the outcome was “inactive”.
